Assay results reported in PubChem BioAssay (NCATS).
Where “and” joins values, the source holds several entries; their conditions need not be identical. Identical values can stand only once. Results filed as inconclusive are left out. A call without a number means that no potency is given here. Calls of active or inactive are those of the source. Unless noted, calls come from the whole dose curve; as a rule, active = well fitted curve in the direction sought with a large enough effect; inconclusive = small, poorly fitted or top-dose-only effect, or another doubt; inactive = no such curve, though single readings can be large; an effect the other way counts as inactive or inconclusive.

Legend:
[1] = Cytometric Cell-Based qHTS for Inhibitors of the mTORC1 Signaling Pathway in MEF (Tsc2-/-, p53-/-) Cells (AID 2660);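 note: percent of cells above a phospho-rpS6 to PI ratio cutoff in each well; series mostly up to about 38 µM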
Summary of the method: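 Tsc2-/-, p53-/- MEFs (empty vector) exposed to compound 24 h at 37 C, fixed, stained with Alexa-488 anti-phospho-rpS6 Ser235/236 and propidium iodide. Acumen laser scanning; phospho-S6/PI ratio thresholded against 7.5 nM rapamycin, reported as % positive cells.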

[2] = High Content Imaging Cell-Based qHTS for Inhibitors of the mTORC1 Signaling Pathway in MEF Cells (AID 2667); note: potency is the fitted concentration of half-maximal effect
Summary of the method: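 Immunofluorescence for rpS6 phosphorylation in MEFs of Tsc2-/-, p53-/- background rescued with WT Tsc2. Compound exposure lasted 24 hrs. Inhibition was scored against rapamycin-treated control wells.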

[3] = Cytometry Cell-Based qHTS for Inhibitors of the mTORC1 Signaling Pathway in MEF cells (AID 2668); note: potency is the fitted concentration of half-maximal effect
Summary of the method: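 Phospho-rpS6 (Ser235/236) immunofluorescence over PI signal, scored as % positive cells using thresholds from 7.5 nM rapamycin and DMSO wells, after 24 h compound exposure of WT-Tsc2-rescued Tsc2-/-, p53-/- MEFs. PI cell count recorded for viability.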

[4] = Validation screen for small molecules that induce DNA re-replication in MCF 10A normal breast cells (AID 463097); note: nearly all actives have a fitted effect of over 60% in size
Summary of the method: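 Read-out is Hoechst total nuclear intensity by fluorescence scanning imager, flagging increased high-DNA-content nuclei. Compounds were incubated with MCF 10A cells for 48 hr (37 C, 5% CO2) before 40 min staining.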

[5] = target: Ubiquitin carboxyl-terminal hydrolase 2 (Homo sapiens) (UniProt O75604); experiment: qHTS Validation Assay for Inhibitors of Ubiquitin-specific Protease USP2a Using CHOP2 as the Reporter (AID 463106)
Summary of the method: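 10nM USP2 core + cpd, 30min RT; add 25nM Ub-CHOP2/25nM substrate; 60min RT; FI 485/531nm. Buffer Tris pH 8.0, CaCl2, BME, CHAPS. Norm. to NEM = 100% inhibition; time-zero read flags fluorescent artifacts.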

[6] = target: Tumor susceptibility gene 101 protein (Homo sapiens) (UniProt Q99816); experiment: qHTS Validation Assay for Iinhibitors of HIV-1 Budding by Blocking the Interaction of PTAP/TSG101 (AID 485342; calls by dose curve)
Summary of the method: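 Fluorescence polarization of 50 nM FITC-PTAP peptide bound to 10 uM Tsg101 binding domain was read after 20 min room-temperature incubation with compounds, in 10 mM HEPES pH 7.5, 0.15 M NaCl, 0.01% Tween 20.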

[7] = qHTS Validation Assay to Find Inhibitors of Chronic Active B-Cell Receptor Signaling (AID 485345; active = well fitted curve in the direction sought with a large enough effect in the main read-out, with a control signal flat, not every such curve was filed as active)
Summary of the method: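 Read-out: ratio of filter-corrected green (IkappaBalpha fusion) to red (native) luciferase signal in doxycycline-induced TMD8 cells after 4 h at 37C. Titration spanned 46 uM–3 nM; Data were normalised to basal cells and 10 uM MG-132 wells.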

[8] = target: Beta-2 adrenergic receptor (Homo sapiens) (UniProt P07550); experiment: qHTS validation assay of beta-arrestin-biased ligands of beta2-adrenergic receptor (AID 485366)
Summary of the method: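 Tango cells expressing recombinant beta2-AR and beta-arrestin with tTA-driven luciferase, in DMEM with 1% FBS. Compounds were titrated up to 46 microM for 18 hr at 37 degrees C. Luminescence was read 15 min after substrate; curves were fitted and class-assigned.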

[9] = Quantitative high throughput screen for delayed death inhibitors of the malarial parasite plastid, 96 hour incubation (AID 488745); note: nearly all actives have a fitted effect of over 70% in size; note: potency is the fitted concentration of half-maximal effect
Summary of the method: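 Infected erythrocytes were added to compound in Albumax-supplemented RPMI 1640 at 0.1% parasitemia and 2% hematocrit (final), incubated 96 h at 37 C under 5% CO2, then luciferase reagent was added and luminescence measured.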

[10] = Quantitative high throughput screen for delayed death inhibitors of the malarial parasite plastid, 48 hour incubation (AID 488752); note: nearly all actives have a fitted effect of over 65% in size; note: potency is the fitted concentration of half-maximal effect
Summary of the method: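 Readout is firefly luciferase luminescence from a reporter integrated into the parasite genome, with lower signal taken as inhibited growth. Infected red cells (0.1% parasitemia, 2% hematocrit final) are cultured with compound for one 48 h cycle at 37 C.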

[11] = target: Thioredoxin reductase 1, cytoplasmic (Rattus norvegicus) (UniProt O89049); experiment: qHTS Assay for Substrates of Mammalian Selenoprotein Thioredoxin Reductase 1 (TrxR1) (AID 488772);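 note: NADPH fluorescence in the first read after selenite addition and not the 8 min delta; series mostly up to about 57 µM; a drop in NADPH fluorescence below the no-compound background marks a TrxR1 substrate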
Summary of the method: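 Quantitative HTS in Tris-HCl buffer at pH 7.5 with EDTA and Tween-20, using rat TrxR1, 400 uM NADPH and 400 uM selenite (final). A fall in initial NADPH fluorescence relative to background marked substrate behaviour.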

[12] = target: Thioredoxin reductase 1, cytoplasmic (Rattus norvegicus) (UniProt O89049); experiment: qHTS Assay for Inhibitors of Mammalian Selenoprotein Thioredoxin Reductase 1 (TrxR1) (AID 488773); conditions: Potency: inhibition;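 note: drop in NADPH fluorescence over an 8 min run after selenite addition; series mostly up to about 57 µM; nearly all actives have a fitted effect of over 40% in size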
Summary of the method: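 Steps: enzyme (90 nM) plus NADPH (400 uM final), 5 min at ~22 deg C; compound added, 15 min; selenite (400 uM final) added; fluorescence followed for 8 min. Concentration-response curves derived from the normalized delta values.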

[13] = target: Flap endonuclease 1 (Homo sapiens) (UniProt P39748); experiment: qHTS Validation Assay for the Inhibitors of Human Flap endonuclease 1 (FEN1) (AID 488816); note: potency is the fitted concentration of half-maximal effect
Summary of the method: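 Readings taken at 0 and 15 min after starting the reaction with 50 nM (final) substrate supplied the signal. Compounds had first sat with 10 nM FEN1 reagent for 15 min at room temperature. Values come from Hill-equation concentration-response fits.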

[14] = target: M-phase phosphoprotein 8 (Homo sapiens) (UniProt Q99549); experiment: qHTS Validation Assay for Inhibitors for MPP8 Chromodomain Interactions with Methylated Histone Tails (AID 488949); note: nearly all actives have a fitted effect of over 55% in size; note: potency is the fitted concentration of half-maximal effect
Summary of the method: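 AlphaScreen proximity signal from streptavidin donor and Ni-chelate acceptor beads (10 ug/mL each) reported binding of MPP8 to trimethyl-K9 H3(1-18) peptide, both at 50 nM. The complex formed 30 min before a 30 min compound exposure at room temperature, in PBS pH 7.4.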

[15] = target: Chromobox protein homolog 1 (Homo sapiens) (UniProt P83916); experiment: qHTS Validation Assay for Inhibitors of HP1-beta Chromodomain Interactions with Methylated Histone Tails (AID 488953); note: nearly all actives have a fitted effect of over 50% in size; note: potency is the fitted concentration of half-maximal effect
Summary of the method: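 50 nM HP1-beta + 50 nM biotin-H3(1-18)K9me3, PBS pH 7.4, 0.01% Tween-20, 30 min RT; compound added, 30 min RT; AlphaScreen beads 10 ug/mL final, 30 min dark; luminescence read.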

[16] = target: Methanococcus maripaludis chaperonin (MmCpn) (UniProt Q6LX38); experiment: High-Throughput Screening for Modulators of Cytosolic Chaperonin Activity: MmCpn Primary Screen (AID 488978);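 note: 50 nM MmCpn enzyme hydrolysing 30 µM ATP at 37 °C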
Summary of the method: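 ATPase activity of 50 nM MmCpn was assayed with 30 uM ATP, 10 minutes at 37C, after a 5 min compound preincubation at room temperature. ADP production was read as HTRF emission at 590 and 665 nm.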

[17] = target: DNA polymerase III PolC-type (Bacillus subtilis (strain 168)) (UniProt P13267); experiment: qHTS Validation Assay for the Inhibitors of DNA Replication in Gram-Positive Bacteria (AID 485295); note: potency is the fitted concentration of half-maximal effect
Summary of the method: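 Double-stranded DNA product detected by PicoGreen fluorescence after EDTA quench. Compound incubated with B. subtilis holoenzyme (PolC, beta subunit, SSB, primase) before substrate addition; primed replication of M13Gori with dNTPs and NTPs at room temperature; DMSO defines 0% inhibition.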

[18] = target: ATP-dependent 6-phosphofructokinase (Trypanosoma brucei brucei) (UniProt O15648); experiment: qHTS Validation Assay to Find Inhibitors of T. brucei phosphofructokinase (AID 485368); note: potency is the fitted concentration of half-maximal effect
Summary of the method: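 Activity was read as ADP production by luminescence (ADP-Glo) after 45 min at room temperature. The enzyme was 1.25nM PFK in 0.1M TEA pH 8.0 with 0.5 mM F6P, 0.1mM ATP and 5 mM MgCl2. Compounds were titrated up to 57 uM and % activity normalized to no-enzyme and full-enzyme controls.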

Sequence of M-phase phosphoprotein 8 (Homo sapiens) (Q99549 whole entry, looked up): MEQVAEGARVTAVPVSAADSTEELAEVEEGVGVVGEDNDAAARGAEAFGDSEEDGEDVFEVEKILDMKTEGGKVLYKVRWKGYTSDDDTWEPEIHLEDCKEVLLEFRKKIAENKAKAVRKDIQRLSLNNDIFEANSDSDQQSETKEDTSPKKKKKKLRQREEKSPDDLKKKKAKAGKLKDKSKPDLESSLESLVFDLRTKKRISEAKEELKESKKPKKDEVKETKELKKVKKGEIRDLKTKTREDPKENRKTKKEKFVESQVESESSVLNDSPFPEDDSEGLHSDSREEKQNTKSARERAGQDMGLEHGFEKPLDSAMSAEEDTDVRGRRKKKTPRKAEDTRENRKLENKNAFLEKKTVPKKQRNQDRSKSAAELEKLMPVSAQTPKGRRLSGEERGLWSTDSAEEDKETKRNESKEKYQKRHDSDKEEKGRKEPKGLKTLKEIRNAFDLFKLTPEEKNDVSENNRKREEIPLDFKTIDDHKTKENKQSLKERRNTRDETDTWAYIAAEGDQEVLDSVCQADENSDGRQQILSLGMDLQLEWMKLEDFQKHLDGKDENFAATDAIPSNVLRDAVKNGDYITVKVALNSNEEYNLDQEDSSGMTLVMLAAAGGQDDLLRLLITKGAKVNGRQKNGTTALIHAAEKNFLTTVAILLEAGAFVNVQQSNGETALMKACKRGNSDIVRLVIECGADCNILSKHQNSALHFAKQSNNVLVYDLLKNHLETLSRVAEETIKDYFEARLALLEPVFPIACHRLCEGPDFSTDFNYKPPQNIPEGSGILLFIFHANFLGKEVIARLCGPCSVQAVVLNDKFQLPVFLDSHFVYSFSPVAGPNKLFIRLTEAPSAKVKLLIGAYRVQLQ
Sequence of Ubiquitin carboxyl-terminal hydrolase 2 (Homo sapiens) (O75604 whole entry, looked up): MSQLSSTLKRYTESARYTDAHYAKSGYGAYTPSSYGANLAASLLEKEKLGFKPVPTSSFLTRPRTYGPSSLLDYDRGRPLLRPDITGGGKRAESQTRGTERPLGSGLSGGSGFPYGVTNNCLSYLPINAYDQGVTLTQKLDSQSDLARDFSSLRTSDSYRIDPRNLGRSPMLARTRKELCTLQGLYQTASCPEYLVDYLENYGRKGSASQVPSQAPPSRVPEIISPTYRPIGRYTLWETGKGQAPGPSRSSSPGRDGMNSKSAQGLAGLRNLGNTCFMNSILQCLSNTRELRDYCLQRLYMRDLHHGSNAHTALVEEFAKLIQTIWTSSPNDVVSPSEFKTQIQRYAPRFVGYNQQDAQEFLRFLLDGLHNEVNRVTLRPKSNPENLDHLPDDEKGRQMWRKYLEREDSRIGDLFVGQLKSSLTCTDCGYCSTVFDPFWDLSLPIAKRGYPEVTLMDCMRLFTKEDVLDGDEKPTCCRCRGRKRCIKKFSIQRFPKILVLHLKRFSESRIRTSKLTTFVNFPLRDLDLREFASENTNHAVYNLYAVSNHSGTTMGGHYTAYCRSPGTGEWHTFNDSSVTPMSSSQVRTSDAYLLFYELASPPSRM
Sequence of DNA polymerase III PolC-type (Bacillus subtilis (strain 168)) (P13267 whole entry, looked up): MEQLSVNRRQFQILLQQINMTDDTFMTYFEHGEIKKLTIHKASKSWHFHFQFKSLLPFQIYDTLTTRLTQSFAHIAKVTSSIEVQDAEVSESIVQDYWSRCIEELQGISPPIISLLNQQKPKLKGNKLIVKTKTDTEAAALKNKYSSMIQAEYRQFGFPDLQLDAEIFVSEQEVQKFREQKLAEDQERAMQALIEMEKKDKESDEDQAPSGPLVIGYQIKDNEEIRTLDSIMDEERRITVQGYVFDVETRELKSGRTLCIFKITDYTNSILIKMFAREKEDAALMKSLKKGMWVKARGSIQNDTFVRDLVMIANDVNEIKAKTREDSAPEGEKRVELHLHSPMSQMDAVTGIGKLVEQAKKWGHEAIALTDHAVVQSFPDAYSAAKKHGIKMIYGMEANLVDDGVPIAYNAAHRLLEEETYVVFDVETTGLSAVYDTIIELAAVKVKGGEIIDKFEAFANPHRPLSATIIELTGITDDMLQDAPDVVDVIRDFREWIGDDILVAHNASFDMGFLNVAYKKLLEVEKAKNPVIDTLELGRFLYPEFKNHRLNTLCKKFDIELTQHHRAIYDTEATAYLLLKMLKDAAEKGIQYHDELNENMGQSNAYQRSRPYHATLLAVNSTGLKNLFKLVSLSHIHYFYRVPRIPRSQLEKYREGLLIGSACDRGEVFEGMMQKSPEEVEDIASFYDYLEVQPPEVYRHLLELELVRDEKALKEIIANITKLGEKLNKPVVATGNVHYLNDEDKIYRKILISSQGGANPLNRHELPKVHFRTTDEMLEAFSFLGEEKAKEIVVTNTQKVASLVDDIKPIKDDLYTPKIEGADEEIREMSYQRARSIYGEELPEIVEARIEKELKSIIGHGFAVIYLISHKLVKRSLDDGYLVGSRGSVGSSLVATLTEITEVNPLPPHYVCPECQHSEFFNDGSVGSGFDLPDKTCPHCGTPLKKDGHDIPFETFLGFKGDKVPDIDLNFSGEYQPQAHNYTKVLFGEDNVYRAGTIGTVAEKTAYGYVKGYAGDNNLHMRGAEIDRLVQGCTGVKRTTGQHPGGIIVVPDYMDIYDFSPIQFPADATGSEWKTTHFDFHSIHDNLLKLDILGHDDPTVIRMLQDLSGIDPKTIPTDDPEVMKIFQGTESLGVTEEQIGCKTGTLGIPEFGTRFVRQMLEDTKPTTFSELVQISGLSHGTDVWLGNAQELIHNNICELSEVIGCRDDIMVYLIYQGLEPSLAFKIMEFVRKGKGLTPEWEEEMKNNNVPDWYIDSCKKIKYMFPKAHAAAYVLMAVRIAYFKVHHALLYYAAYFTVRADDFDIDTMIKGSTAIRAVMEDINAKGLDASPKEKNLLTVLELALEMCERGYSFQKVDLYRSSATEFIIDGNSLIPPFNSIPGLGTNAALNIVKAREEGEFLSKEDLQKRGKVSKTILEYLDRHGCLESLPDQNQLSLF
Sequence of Thioredoxin reductase 1, cytoplasmic (Rattus norvegicus) (O89049 whole entry, looked up): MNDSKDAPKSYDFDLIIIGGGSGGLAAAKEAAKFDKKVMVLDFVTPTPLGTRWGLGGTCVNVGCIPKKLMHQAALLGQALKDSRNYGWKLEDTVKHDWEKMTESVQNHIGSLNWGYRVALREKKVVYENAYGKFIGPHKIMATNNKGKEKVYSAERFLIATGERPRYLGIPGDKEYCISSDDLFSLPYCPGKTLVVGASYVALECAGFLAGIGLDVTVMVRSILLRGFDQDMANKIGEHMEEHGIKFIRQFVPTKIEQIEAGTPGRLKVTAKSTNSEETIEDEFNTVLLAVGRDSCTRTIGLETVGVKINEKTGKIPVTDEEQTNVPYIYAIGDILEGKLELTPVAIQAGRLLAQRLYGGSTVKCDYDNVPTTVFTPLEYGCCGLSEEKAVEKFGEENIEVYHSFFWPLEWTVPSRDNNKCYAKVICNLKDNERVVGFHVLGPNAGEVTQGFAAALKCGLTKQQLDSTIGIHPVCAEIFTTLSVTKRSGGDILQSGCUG
Sequence of ATP-dependent 6-phosphofructokinase (Trypanosoma brucei brucei) (O15648 whole entry, looked up): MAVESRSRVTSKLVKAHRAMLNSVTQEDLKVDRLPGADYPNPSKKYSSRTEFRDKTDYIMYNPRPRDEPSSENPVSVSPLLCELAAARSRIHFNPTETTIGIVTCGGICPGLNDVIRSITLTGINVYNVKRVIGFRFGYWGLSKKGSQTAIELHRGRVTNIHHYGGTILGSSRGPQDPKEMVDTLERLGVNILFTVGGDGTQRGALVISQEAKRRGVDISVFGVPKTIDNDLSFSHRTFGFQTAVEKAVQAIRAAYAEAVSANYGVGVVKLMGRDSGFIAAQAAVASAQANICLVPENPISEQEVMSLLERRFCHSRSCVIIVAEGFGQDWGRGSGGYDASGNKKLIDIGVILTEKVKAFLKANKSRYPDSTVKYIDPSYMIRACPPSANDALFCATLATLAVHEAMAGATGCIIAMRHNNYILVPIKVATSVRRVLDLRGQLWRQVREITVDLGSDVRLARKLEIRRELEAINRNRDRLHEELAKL
Sequence of Tumor susceptibility gene 101 protein (Homo sapiens) (Q99816 whole entry, looked up, the tested form may be a part): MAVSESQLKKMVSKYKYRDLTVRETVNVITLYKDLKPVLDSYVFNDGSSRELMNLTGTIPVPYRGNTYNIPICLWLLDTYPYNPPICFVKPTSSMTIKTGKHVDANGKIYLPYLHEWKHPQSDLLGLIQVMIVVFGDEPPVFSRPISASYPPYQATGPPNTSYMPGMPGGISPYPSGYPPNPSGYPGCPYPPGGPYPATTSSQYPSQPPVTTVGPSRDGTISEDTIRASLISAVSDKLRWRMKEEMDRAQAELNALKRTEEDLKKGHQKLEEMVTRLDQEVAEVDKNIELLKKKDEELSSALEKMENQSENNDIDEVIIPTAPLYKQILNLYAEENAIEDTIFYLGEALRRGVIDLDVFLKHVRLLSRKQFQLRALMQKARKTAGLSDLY
Sequence of Chromobox protein homolog 1 (Homo sapiens) (P83916 whole entry, looked up): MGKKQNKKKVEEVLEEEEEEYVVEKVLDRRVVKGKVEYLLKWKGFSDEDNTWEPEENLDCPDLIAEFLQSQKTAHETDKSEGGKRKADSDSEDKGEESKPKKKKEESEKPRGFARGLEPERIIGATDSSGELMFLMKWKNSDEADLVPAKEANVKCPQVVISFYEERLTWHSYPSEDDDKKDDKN
Sequence of Flap endonuclease 1 (Homo sapiens) (P39748 whole entry, looked up): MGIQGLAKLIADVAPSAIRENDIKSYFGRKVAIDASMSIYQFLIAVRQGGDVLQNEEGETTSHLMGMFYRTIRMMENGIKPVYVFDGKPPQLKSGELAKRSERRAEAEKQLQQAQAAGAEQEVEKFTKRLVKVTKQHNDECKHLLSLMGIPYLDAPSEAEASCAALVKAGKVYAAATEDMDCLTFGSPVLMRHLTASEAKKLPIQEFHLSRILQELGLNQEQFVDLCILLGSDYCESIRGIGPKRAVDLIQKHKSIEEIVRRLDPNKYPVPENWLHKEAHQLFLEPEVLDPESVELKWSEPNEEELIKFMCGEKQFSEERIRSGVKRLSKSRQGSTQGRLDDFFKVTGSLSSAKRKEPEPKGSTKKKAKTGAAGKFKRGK

| Structure (SMILES) | outcome [1] | Potency [2] | Potency [3] | Potency [4] | Potency [5] | outcome [6] | outcome [7] | outcome [8] | Potency [9] | Potency [10] | outcome [11] | Potency [12] | Potency [13] | Potency [14] | Potency [15] | outcome [16] | Potency [17] | Potency [18] |
| --- | --- | --- | --- | --- | --- | --- | --- | --- | --- | --- | --- | --- | --- | --- | --- | --- | --- | --- |
| Nc1ccc(N2C(=O)c3ccccc3C2=O)c(Cl)c1 | inactive | inactive | inactive | inactive | inactive | inactive | inactive | inactive | inactive | inactive | inactive | inactive | inactive | inactive | inactive | inactive |  |  |
| CNCCNS(=O)(=O)c1cccc2cnccc12 | inactive | inactive | inactive | inactive | inactive | inactive |  |  | inactive | inactive | inactive | inactive |  | inactive | inactive | inactive | inactive | inactive |
| Nc1ncnc2c1ncn2C1CCCC1 | inactive | inactive | inactive | inactive |  |  | inactive | inactive |  | inactive | inactive | inactive | inactive | inactive |  | inactive | inactive |  |
| CNCCc1cnc(CCC(c2ccccc2)c2ccccc2)[nH]1 |  |  | 11.7 µM (active) |  | inactive | inactive |  | inactive |  |  |  |  |  | inactive |  | inactive | inactive |  |
| COc1cccc(OC)c1OCCNCC1CSc2ccccc2O1 (stereo unspecified) | inactive | inactive | inactive | inactive | inactive | inactive |  | inactive | inactive | inactive |  | inactive | inactive | inactive | inactive | inactive | inactive |  |
| CC(C)NC[C@H](O)COc1ccc(CC(N)=O)cc1 |  | inactive | inactive | inactive | inactive |  | inactive |  | inactive |  | inactive | inactive |  |  | inactive | inactive | inactive | inactive |
| CCCCCCCC/C=C\CCCCCCCC(=O)NCCc1ccc(O)c(O)c1 |  | 5.21 µM (active) | 3.69 µM (active) |  | inactive | inactive |  | inactive |  | 13.1 µM (active) |  |  | inactive | inactive |  | inactive | 18.9 µM (active) |  |
| CCCCCCCCCC(=O)NC(CN1CCOCC1)[C@H](O)c1ccccc1 (stereo partly specified) | inactive |  |  |  | inactive | inactive | inactive | inactive |  |  | inactive | inactive | inactive | inactive | inactive | inactive | inactive |  |
| O=c1cc(O)cc(/C=C/c2ccc(O)c(O)c2)o1 | inactive | inactive | inactive | inactive | inactive |  |  |  |  |  | inactive | inactive |  | 5.32 µM (active) |  | inactive | 21.2 µM (active) |  |
| CCCOC(=O)c1c(-c2ccccc2)nc(CC)c(C(=O)SCC)c1CCC | inactive | inactive | inactive |  | inactive | inactive |  | inactive | 14.7 µM (active) |  | inactive | inactive |  | inactive | inactive | inactive | inactive |  |
| C=CCNc1ncnc2ccc(Br)cc12 | inactive | inactive |  |  | inactive |  |  | inactive |  |  | inactive | inactive | inactive | inactive | inactive | inactive | inactive | inactive |
| O=c1[nH]c2cc(Cl)ccc2c(O)c1-c1ccc(Oc2ccccc2)cc1 | inactive | inactive | inactive | inactive | inactive | inactive |  | inactive | inactive | inactive | inactive | inactive |  | inactive | inactive | inactive | inactive |  |
| COc1cc(/C=C(\C#N)C(=O)c2ccc(O)c(O)c2)cc(I)c1O | inactive | inactive | inactive |  |  | inactive |  | inactive |  | inactive | inactive |  | 0.844 µM (active) | 8.91 µM (active) and 8.44 µM (active) | 10 µM (active) | inactive |  | 6.01 µM (active) |
| S=C(S)N1CCCC1 |  |  |  |  | inactive | inactive | inactive | inactive |  |  | inactive | inactive | inactive |  |  | inactive | inactive |  |
| CC1C(=O)N(C)C(=O)c2nc[nH]c21 (stereo unspecified) | inactive | inactive | inactive | inactive |  | inactive |  | inactive | inactive | inactive | inactive |  | inactive | inactive | inactive | inactive | inactive | inactive |
| O=c1oc(Cl)c(Cl)c2ccccc12 |  |  |  |  | inactive | inactive |  | inactive |  | inactive | inactive |  | inactive |  |  | inactive | inactive | inactive |
| c1ccc2c(c1)CC(N1CCN(c3cccc4c3OCCO4)CC1)C2 | inactive | inactive | inactive | inactive | inactive | inactive | inactive | inactive |  | inactive | inactive | inactive | inactive | inactive | 0.006 µM (active) | inactive |  | inactive |
